Compound activity as filed in PubChem BioAssay.
V-ATPase pHluor – regulators of yeast V-ATPase proton pumping, primary screen, pHLuorin cytosolic pH fluorescence | hit rate 0.37% among 350,000 | response, % at 10 µM | S. cerevisiae; in the data active = response mostly above about 7.3%, no sharp cut-off; inactive = mostly below about 5.4%; also: actives read high
NLRP3 yeast inh – NALP3 inflammasome inhibitors in reconstituted yeast, primary screen, luminescence, uHTS; Yeast reconstituted NLRP3/ASC/caspase-1, beta-gal luminescence, 24 h; inhibition, % at 10 µM; hit rate 0.39% among 330,000;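 active = inhibition of 50% or more; inactive = inhibition below 50%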
PERK inhibitor – block of dimerizer-induced PERK translation repression, primary screen, PERK inhibitor project, CHO PERK-DD cells, SEAP luminescence, HTS; Eukaryotic translation initiation factor 2-alpha kinase 3 (Homo sapiens), Q9NZJ5; CHO PERK-DD fusion, SEAP luminescence translation reporter; inhibition, % at 5.6 µM; hit rate 0.17% among 220,000; AID 1416, 2008;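 active = inhibition above the mean inhibition of all tested compounds plus 3 SD, set separately per screening campaign, cut at about 2.9% in these data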;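 also: PERK kinase domain activated by AP20187 dimerizer at 100 nM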
Target sequence (Q9NZJ5 whole entry, looked up, the tested form may be a part): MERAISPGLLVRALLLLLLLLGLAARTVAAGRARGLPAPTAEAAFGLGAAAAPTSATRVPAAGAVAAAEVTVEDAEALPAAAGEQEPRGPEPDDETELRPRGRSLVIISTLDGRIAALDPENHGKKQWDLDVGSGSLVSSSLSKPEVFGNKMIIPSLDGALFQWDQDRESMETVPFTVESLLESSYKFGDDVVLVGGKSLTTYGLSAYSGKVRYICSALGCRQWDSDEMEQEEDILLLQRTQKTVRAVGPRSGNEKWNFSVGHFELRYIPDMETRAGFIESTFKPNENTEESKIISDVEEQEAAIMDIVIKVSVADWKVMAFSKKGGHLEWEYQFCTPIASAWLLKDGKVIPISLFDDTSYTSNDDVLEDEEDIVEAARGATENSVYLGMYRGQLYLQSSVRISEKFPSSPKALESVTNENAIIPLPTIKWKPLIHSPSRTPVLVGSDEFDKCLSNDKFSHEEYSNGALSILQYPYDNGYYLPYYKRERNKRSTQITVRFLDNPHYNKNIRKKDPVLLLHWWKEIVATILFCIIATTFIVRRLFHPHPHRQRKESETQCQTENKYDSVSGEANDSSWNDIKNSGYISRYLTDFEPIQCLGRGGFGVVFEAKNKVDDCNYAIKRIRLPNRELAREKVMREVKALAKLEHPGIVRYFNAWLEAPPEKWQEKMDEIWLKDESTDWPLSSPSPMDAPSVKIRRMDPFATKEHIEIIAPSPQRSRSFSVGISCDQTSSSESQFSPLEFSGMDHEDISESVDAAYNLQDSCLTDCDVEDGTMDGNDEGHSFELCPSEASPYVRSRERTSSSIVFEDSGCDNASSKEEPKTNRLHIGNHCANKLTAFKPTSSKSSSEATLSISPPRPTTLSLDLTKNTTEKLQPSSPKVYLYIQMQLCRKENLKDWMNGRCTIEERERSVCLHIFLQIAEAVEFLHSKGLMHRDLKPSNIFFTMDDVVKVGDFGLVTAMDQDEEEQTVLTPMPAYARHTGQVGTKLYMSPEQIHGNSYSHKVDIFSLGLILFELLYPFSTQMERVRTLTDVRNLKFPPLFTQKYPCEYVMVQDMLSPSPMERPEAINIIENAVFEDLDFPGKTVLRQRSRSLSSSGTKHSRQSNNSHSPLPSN
Rce1 inh – yeast Rce1p protease inhibitors, primary screen, biochemical, fluorescence, cell-free homogeneous; AID 2563, 2010; calls only; hit rate 0.27% among 290,000; CAAX prenyl protease 2 (Saccharomyces cerevisiae (strain ATCC 204508 / S288c)), Q03530; yeast membranes, quenched prenylated peptide cleavage fluorescence;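 active = fall in fluorescence gain of 50% or more versus controls, with final raw signal at or below 3038400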
NALP1 inh – NALP1 inflammasome inhibitors in reconstituted yeast, colorimetric, S. cerevisiae, triplicate retest | hit rate 0.61% among 280,000 | AID 2071, 2009 | inhibition, % at 10 µM | S. cerevisiae NALP1/ASC/caspase-1 growth, X-gal OD620, 72 h; in the data active = inhibition mostly above about 24%, no sharp cut-off; inactive = mostly below about 32%
CR mimetic SO – reduction of superoxide in aged yeast, primary screen, HTS; AID 2690, 2010; S. cerevisiae aged cells, superoxide DHE fluorescence; hits give low values; hit rate 0.18% among 330,000; superoxide response (% of plate mean), % at 10 µM;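 active = superoxide response under a set limit, about three screen SD below normal, cut at about 65% in these data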;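 also: yeast aged for seven days with compound at 30 °C before DHE staining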
Of the large screens only hits and unclear results are named; the others gave an inactive call; ! = a repeat was not active. A selection: hits, their analogues and other compounds. The true share with any hit is near 1.6%.

Cc1cc(Cl)ccc1NC(=O)c1ccc2c(c1)OCO2	V-ATPase pHluor 15 (no result: PERK inhibitor)
COC(=O)C(NC(C)=O)(Nc1ccc(C)cn1)C(F)(F)F (stereo unspecified)	PERK inhibitor 3.4
NC(=O)C1CCN(C(=O)CN(c2cccc(C(F)(F)F)c2)S(=O)(=O)c2ccccc2)CC1	none
COC(=O)c1ccc2c(c1)C(C)(C)C(/C=C/c1ccc(OC)c(OC)c1OC)=[N+]2C	none
COc1cc(NC(C)CCCN)c2ncccc2c1Oc1ccccc1 (stereo unspecified)	NALP1 inh 58
CCC(=O)NCCCOc1ccccc1	NALP1 inh 27
CC(CCc1ccccc1)NCC(O)c1ccc(O)c(C(N)=O)c1 (stereo unspecified)	Rce1 inh active
O=S(=O)(Nc1ccc(S(=O)(=O)Nc2ccccc2)cc1)c1ccccc1	none
COc1ccc(S(=O)(=O)N2CCOC2CNC(=O)C(=O)NCc2ccc3c(c2)OCO3)cc1C (stereo unspecified)	none (no result: NLRP3 yeast inh, PERK inhibitor, Rce1 inh, NALP1 inh, CR mimetic SO)
CNC(=O)c1nnsc1S(=O)c1ccc(Cl)cc1 (stereo unspecified)	NALP1 inh 92.7 (no result: CR mimetic SO)
O=C1N=C(N2CCCC2)S/C1=C\c1cn[nH]c1-c1ccccc1	none (no result: V-ATPase pHluor)
CCCCNC(=O)C(=O)Nc1ccc2c(c1)N(S(=O)(=O)c1cccs1)CCC2	none (no result: NLRP3 yeast inh, PERK inhibitor, Rce1 inh, NALP1 inh, CR mimetic SO)
CCCCCCN1C[C@H](n2cc(COC(=O)c3ccccc3)nn2)[C@@H](O)C[C@@H]1c1ccc(C)cc1	none (no result: NLRP3 yeast inh, PERK inhibitor, Rce1 inh, NALP1 inh, CR mimetic SO)
O[C@H]1C[C@H](c2ccc(Cl)cc2)N(CC2CCCCC2)C[C@@H]1n1cc(C2CC2)nn1	none (no result: NLRP3 yeast inh, PERK inhibitor, Rce1 inh, NALP1 inh, CR mimetic SO)
O=C1NN=C2CCCCCCC12 (stereo unspecified)	none (no result: NLRP3 yeast inh, PERK inhibitor, Rce1 inh, NALP1 inh, CR mimetic SO)
CCOc1cc(CNCc2ccncc2)cc(Br)c1OCc1ccc(F)cc1	NALP1 inh 51.3
c1ccc(CCNc2c3c(nc4ncnn24)CCC3)cc1	NALP1 inh 25
COC(=O)C1(C)CCCC2(C)C3CCC(C(C)C)C(CO)C3C(CO)CC12 (stereo unspecified)	none (no result: NLRP3 yeast inh, PERK inhibitor, Rce1 inh, NALP1 inh, CR mimetic SO)
O=C(O)c1ccccc1NCCO	Rce1 inh active
O=C(C#Cc1ccccc1)c1ccco1	NALP1 inh 44 (no result: PERK inhibitor)
OC(CNCCC(c1ccccc1)c1ccccc1)COc1ccccc1 (stereo unspecified)	NALP1 inh 33
C[C@@H]1CN([C@H](C)CO)C(=O)c2cc(Br)cnc2O[C@@H]1CN(C)Cc1ccc(F)cc1	none (no result: NLRP3 yeast inh, PERK inhibitor, Rce1 inh, NALP1 inh, CR mimetic SO)
Cc1ccc(O)c(-c2cc(C(F)(F)C(F)F)nc(-c3ccccc3)n2)c1	none
O=P(Cc1cccc2ccccc12)(c1ccccc1)c1ccccc1	none (no result: NLRP3 yeast inh, PERK inhibitor, Rce1 inh, NALP1 inh, CR mimetic SO)
CCOc1ccc(NC(=O)COc2ccc(OC)cc2)cc1	none
COCCNS(=O)(=O)c1cccn1-c1ncc(C(F)(F)F)cc1Cl	NALP1 inh 40
COc1ccccc1N(CC(O)Cn1c2ccccc2c2ccccc21)S(=O)(=O)c1ccccc1 (stereo unspecified)	none
CCOC(=O)c1ccc(NC(=O)c2nc[nH]c2C(=O)NC[C@H](C)O)cc1	none (no result: NLRP3 yeast inh, PERK inhibitor, Rce1 inh, NALP1 inh, CR mimetic SO)
CCN(CC)c1ccc(/C=N/N(c2ccccc2)c2ccccc2)c(O)c1	none
CCOC(=O)c1[nH]c(C)c(CCC(=O)O)c1C	NALP1 inh 41!
CN(C)C(=O)c1cccn1-c1ncc(C(F)(F)F)cc1Cl	none
CC(C)[C@H](N)C(=O)N[C@H]1CCC2C3CC=C4C[C@@H](O)CC[C@]4(C)C3CC[C@@]21C (stereo partly specified)	none (no result: NLRP3 yeast inh, PERK inhibitor, Rce1 inh, NALP1 inh, CR mimetic SO)
CC(C)(C)OC(=O)N1CCN(C(=O)c2ncn3c2c(=O)[nH]c2ccccc23)CC1	none (no result: NLRP3 yeast inh, PERK inhibitor, Rce1 inh, NALP1 inh, CR mimetic SO)
Cn1c(-c2ccc(Cl)nc2)nc2ccccc21	none (no result: PERK inhibitor)
Cc1cn([C@H]2C[C@H](O)[C@@H](CNCc3ccc(F)c(N4CCOCC4)c3)O2)c(=O)[nH]c1=O	none (no result: NLRP3 yeast inh, PERK inhibitor, Rce1 inh, NALP1 inh, CR mimetic SO)
O=C(COC(=O)/C=C/c1cccc(F)c1)NC1CCCCC1	none (no result: NLRP3 yeast inh, PERK inhibitor, Rce1 inh, NALP1 inh, CR mimetic SO)
COC(=O)c1sc(NC(=O)c2cc3c(s2)CCCC3)nc1C	NALP1 inh 33
O=C(Nc1ccc2c(c1)CCC2)c1ccccc1Br	Rce1 inh active
COCCCNC(=O)c1cc2c(-c3cccc(OC)c3)nn(C)c2s1	Rce1 inh active (no result: PERK inhibitor)
CCCCN(CC)CCNC(=O)c1cc2c(-c3ccc(Cl)cc3)nn(C)c2s1	Rce1 inh active (no result: PERK inhibitor)
C[C@@H]1CN([C@@H](C)CO)C(=O)CCCn2cc(nn2)CO[C@H]1CN(C)C(=O)c1cc(-c2ccccc2)on1	none (no result: NLRP3 yeast inh, PERK inhibitor, Rce1 inh, NALP1 inh, CR mimetic SO)
COc1cccc(NC(=O)CCC2CCN(C(=O)C(OC)c3ccccc3)CC2)c1 (stereo unspecified)	none (no result: NLRP3 yeast inh, PERK inhibitor, Rce1 inh, NALP1 inh, CR mimetic SO)
COCCCNC(=S)N/N=C/c1ccc(OC)cc1	none
O=C(CSc1nnc(-c2ccncc2)o1)Nc1cccc(F)c1	none (no result: PERK inhibitor, NALP1 inh)
CCSc1nnc(NC(=O)c2cccc(S(=O)(=O)N(C)c3ccccc3)c2)s1	none
COc1cc(CNC2CCCC2)cc(Cl)c1OCc1ccc(F)cc1	none
COc1ccc(S(=O)(=O)N(C)Cc2cccs2)cc1Br	NALP1 inh 41
CCC(CC)C(=O)Nc1cccc(C(=O)Nc2nccs2)c1	none
COc1ccc(CC(=O)OC(C)CN2CCOCC2)cc1 (stereo unspecified)	NALP1 inh 29
CNC(=O)C[C@H]1C(=O)N(CCc2ccccc2)C[C@@H]1C	none (no result: NLRP3 yeast inh, PERK inhibitor, Rce1 inh, NALP1 inh, CR mimetic SO)
CN(C)S(=O)(=O)c1ccc(N2CCOCC2)c(C(=O)NCc2ccc3c(c2)OCO3)c1	CR mimetic SO 62 (no result: PERK inhibitor, Rce1 inh, NALP1 inh)
Oc1ccc(-c2nc3ccccn3c2NCc2ccc3c(c2)OCO3)cc1	Rce1 inh active
CNC(=S)N1CCC(C(=O)c2ccc(Cl)cc2)CC1	none (no result: NLRP3 yeast inh, PERK inhibitor, Rce1 inh, NALP1 inh, CR mimetic SO)
CCCc1nn(C)c2c(=O)[nH]c(-c3cc(S(=O)(=O)N(CCO)CCO)ccc3OCC)nc12	NALP1 inh 30
Cc1nn(-c2ccccc2)c(C)c1CNC(=O)c1ccc(S(=O)(=O)NCc2ccco2)cc1	V-ATPase pHluor 20.5 (no result: PERK inhibitor, Rce1 inh, NALP1 inh)
CCCNC(=O)c1nnsc1S(=O)c1ccc(Cl)cc1 (stereo unspecified)	NALP1 inh 103.0 (no result: CR mimetic SO)
COc1cccc2c(=O)c(C(=O)NCCc3ccccc3)c[nH]c12	none (no result: NLRP3 yeast inh, PERK inhibitor, Rce1 inh, NALP1 inh, CR mimetic SO)
CCCN(CCC)CCNC(=O)c1cc2c(-c3ccccc3F)nn(C)c2s1	Rce1 inh active (no result: PERK inhibitor)
